# Shown is part of a subset that was picked to be rich in the strongest signals.
# B1: Epa1-NP-mutant-Y228W (Candida glabrata), Q6VBJ0 (protein)
# chain: MILNPALFLNKCVCIYTTLILLLLTNGGYATSSNDISLASKDPTTFPLGCSPDITTPKKGLSMELYSYDFRKKGSYPCWDAAYLDPNYPRTGYKSHRLLAKVDGVTGNINFYYHATKGCTPQLGHLPASYNYPKPLTMTNFTMLLYGYFRPKVTGFHTFTISADDLLFVNFGAGNAFDCCRRDSSADHFGNYQAYAIWGSKTAKDELTVHLDAGVYYPIRLFYNNREWDGALSFTFKTESNENTVSDFSEYFFSLDDTEEGCPGLISYDSSCASVKTSKIIGIDYHTETPNENLVPITKTIYHLGIPCTGTTTTPLCGSGFYDPLANKCVTINTSSTSSVTKTTSHTTSKEVSFHSSISSQKTLIPKSIPSPYGPIKSQSIPTEMETSSEISSSEYAFSDVISTPSHSPYTKKHSSLNSSSYTSTVIHSLTSYSISQGIFSTSLSEQNITSKSSTDKFSTATSMSNNITQSSIIISQFSTNNENYTTTSMHTSSDKISTETLNNSISTTTSILFSNSSTILKNNTTIISSDKDTHYHPVNPTIVCSTNKTEIICASITQPSISNSNNHWSSSVLKFNSTTVRSTLPSSAGSNETSINVPFSSSTESNTSTSSTSTSNSKMVRSTLPSSAGSNETSISVPFSSSTESNTSTSSTSTSNSKMVRSTLPSSAGSNETSINVPFSSSTESNTSTSSTSTSNSKTVRSTPFSSAGIIMTSLSQRNNKSASSYASSNSKCYNTADSCRKVHSTPSYLLTSSYTSEGVDYDCSLVSTKLKINDTNCVNNKHTTKSCLKTSVTTTIPTLEIKTARKSSSNTIGLHSYPTSSPNKSISSAPIIGYISSFKTIKTASPSYQTSDLTTITTITSLNNPGSTAVENTHESNDKSRKTSSNDISSKHSVIKETKDAVESSNKSHQTNTLKCSSIIIASSSHNSYESLGGTTLTLTLSKVYSPQNNDTLPFLEISEVNPSRTVLPESSKMMQYLTSTEERNKTARNTIATNIVSISTFHFEGEGNAIRMGYTQLLLMLIGIIVMNIGT
# Experiments:
# Assay in all cases: glycan array binding signal (z-score within array); higher = stronger binding
# Details in all cases: glycan notation: IUPAC condensed, linker removed; mutation: Y228W
# [1] = target: Gal(b1-4)GlcNAc(b1-3)Gal(b1-4)GlcNAc(b1-3)Gal(b1-4)GlcNAc(b1-2)[Gal(b1-4)GlcNAc(b1-3)Gal(b1-4)GlcNAc(b1-3)Gal(b1-4)GlcNAc(b1-6)]Man(a1-6)[Gal(b1-4)GlcNAc(b1-3)Gal(b1-4)GlcNAc(b1-3)Gal(b1-4)GlcNAc(b1-2)Man(a1-3)]Man(b1-4)GlcNAc(b1-4)[Fuc(a1-6)]GlcNAc
# Summary of the method: (§1)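 Glycan array binding is given as a within-array Z-score, which can be read as non-binding when negative. The arrays, 3228 of them, came from the Consortium for Functional Glycomics database and were retained only where the protein sequence was available. Z-scores were averaged across arrays of the same protein sequence at different concentrations or buffers and across linkers.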
# [2] = target: Gal(b1-4)GlcNAc(b1-3)Gal(b1-4)GlcNAc(b1-3)Gal(b1-4)GlcNAc(b1-3)Gal(b1-4)GlcNAc(b1-3)Gal(b1-4)GlcNAc(b1-2)Man(a1-3)[Gal(b1-4)GlcNAc(b1-3)Gal(b1-4)GlcNAc(b1-3)Gal(b1-4)GlcNAc(b1-3)Gal(b1-4)GlcNAc(b1-3)Gal(b1-4)GlcNAc(b1-2)Man(a1-6)]Man(b1-4)GlcNAc(b1-4)GlcNAc
# Summary of the method: as §1
# [3] = target: Gal(b1-4)GlcNAc(b1-6)[Gal(b1-3)]GalNAc
# Summary of the method: as §1
# [4] = target: Gal3S(b1-4)[Fuc(a1-3)]GlcNAc6S
# Summary of the method: as §1
# Gal6S(b1-3)GlcNAc6S = target: Gal6S(b1-3)GlcNAc6S
# Summary of the method: as §1
# Gal6S(b1-4)GlcNAc6S = target: Gal6S(b1-4)GlcNAc6S
# Summary of the method: as §1
# [5] = target: GalNAc(b1-4)GlcNAc(b1-3)GalNAc(b1-4)GlcNAc
# Summary of the method: as §1
# Glc(a1-4)Glc = target: Glc(a1-4)Glc
# Summary of the method: as §1
# GlcA(b1-6)Gal = target: GlcA(b1-6)Gal
# Summary of the method: as §1
# [6] = target: GlcNAc(a1-3)Gal(b1-4)GlcNAc
# Summary of the method: as §1
# GlcNAc(b1-3)Gal = target: GlcNAc(b1-3)Gal
# Summary of the method: as §1
# [7] = target: GlcNAc(b1-4)Gal(b1-4)GlcNAc
# Summary of the method: as §1
# Man(a1-3)[Man(a1-6)]Man = target: Man(a1-3)[Man(a1-6)]Man
# Summary of the method: as §1
# [8] = target: Man(a1-3)[Man(a1-6)]Man(a1-6)[Man(a1-3)]Man
# Summary of the method: as §1
# [9] = target: Neu5Ac(a2-3)Gal(b1-3)GalNAc6S
# Summary of the method: as §1
# [10] = target: Neu5Ac(a2-3)Gal(b1-3)GlcNAc(b1-2)Man(a1-3)[Neu5Ac(a2-3)Gal(b1-3)GlcNAc(b1-2)Man(a1-6)]Man(b1-4)GlcNAc(b1-4)GlcNAc
# Summary of the method: as §1
# [11] = target: Neu5Ac(a2-3)Gal(b1-3)[Fuc(a1-4)]GlcNAc(b1-3)Gal(b1-4)[Fuc(a1-3)]GlcNAc
# Summary of the method: as §1
# [12] = target: Neu5Ac(a2-3)Gal(b1-4)GlcNAc(b1-3)Gal(b1-4)[Fuc(a1-3)]GlcNAc
# Summary of the method: as §1
# [13] = target: Neu5Ac(a2-3)Gal(b1-4)[Fuc(a1-3)]GlcNAc(b1-3)Gal
# Summary of the method: as §1
# [14] = target: Neu5Ac(a2-3)[GalNAc(b1-4)]Gal(b1-4)GlcNAc
# Summary of the method: as §1
# [15] = target: Neu5Ac(a2-6)Gal(b1-4)GlcNAc(b1-2)Man(a1-3)[Gal(b1-4)GlcNAc(b1-2)Man(a1-6)]Man(b1-4)GlcNAc(b1-4)GlcNAc
# Summary of the method: as §1
# [16] = target: Neu5Ac(a2-6)Gal(b1-4)GlcNAc(b1-2)Man(a1-3)[Man(a1-6)]Man(b1-4)GlcNAc(b1-4)GlcNAc
# Summary of the method: as §1
# [17] = target: Neu5Ac(a2-6)Gal(b1-4)GlcNAc(b1-2)Man(a1-3)[Neu5Ac(a2-6)Gal(b1-4)GlcNAc(b1-2)Man(a1-6)]Man(b1-4)GlcNAc(b1-4)[Fuc(a1-6)]GlcNAc
# Summary of the method: as §1
# [18] = target: Neu5Ac(a2-6)Gal(b1-4)GlcNAc(b1-2)Man(a1-6)[Gal(b1-4)GlcNAc(b1-2)Man(a1-3)]Man(b1-4)GlcNAc(b1-4)GlcNAc
# Summary of the method: as §1
# [19] = target: Neu5Ac(a2-6)GalNAc(b1-4)GlcNAc6S
# Summary of the method: as §1
# Neu5Ac(a2-8)Neu5Ac = target: Neu5Ac(a2-8)Neu5Ac
# Summary of the method: as §1
# [20] = target: Neu5Gc(a2-3)Gal(b1-4)GlcNAc
# Summary of the method: as §1
# [21] = target: Neu5Gc(a2-8)Neu5Gc(a2-3)Gal(b1-4)GlcNAc(b1-3)Gal(b1-4)GlcNAc
# Summary of the method: as §1
binder,measurement,setting,value
B1,glycan array binding signal (z-score),[1],3.05
same,glycan array binding signal (z-score),[2],1.78
same,glycan array binding signal (z-score),[3],2.77
same,glycan array binding signal (z-score),[4],-0.015
same,glycan array binding signal (z-score),Gal6S(b1-3)GlcNAc6S,0.205
same,glycan array binding signal (z-score),Gal6S(b1-4)GlcNAc6S,3.63
same,glycan array binding signal (z-score),[5],-0.329
same,glycan array binding signal (z-score),Glc(a1-4)Glc,-0.29
same,glycan array binding signal (z-score),GlcA(b1-6)Gal,0.341
same,glycan array binding signal (z-score),[6],-0.131
same,glycan array binding signal (z-score),GlcNAc(b1-3)Gal,-0.421
same,glycan array binding signal (z-score),[7],-0.126
same,glycan array binding signal (z-score),Man(a1-3)[Man(a1-6)]Man,-0.183
same,glycan array binding signal (z-score),[8],-0.095
same,glycan array binding signal (z-score),[9],-0.312
same,glycan array binding signal (z-score),[10],-0.117
same,glycan array binding signal (z-score),[11],0.021
same,glycan array binding signal (z-score),[12],-0.295
same,glycan array binding signal (z-score),[13],-0.343
same,glycan array binding signal (z-score),[14],-0.228
same,glycan array binding signal (z-score),[15],-0.285
same,glycan array binding signal (z-score),[16],0.235
same,glycan array binding signal (z-score),[17],-0.238
same,glycan array binding signal (z-score),[18],-0.14
same,glycan array binding signal (z-score),[19],-0.172
same,glycan array binding signal (z-score),Neu5Ac(a2-8)Neu5Ac,-0.272
same,glycan array binding signal (z-score),[20],-0.19
same,glycan array binding signal (z-score),[21],-0.388
